The structures appear in SMILES notation. This is part of a sample that, as a whole, favours compounds with a hit. Of some 83,000 tested, about 20% had one in any assay.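 Activity criterion: percent growth below 10, measured after cells in 96-well plates were exposed to a single compound concentration for 48 hours.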 Unmarked numbers belong to inactive results. Calls of active or inactive are those of the source.

The assay has as its system A498 renal. In words: NCI-60 one-dose screen, 48 h (100 = growth as untreated, 0 = no growth, -100 = all killed). The note with it: 10 µM unless noted. The protocol:
Growth inhibition of the A498 human tumor cell line is measured as a screen for anti-cancer activity. Cells are grown in 96 well plates and exposed to the test compound for 48 hours. Compounds are tested at a single concentration, which is 10^-5 M for most compounds. The reported endpoint is percent growth (GI% or GIPRCNT), where numbers from 0 - 100% represent growth inhibition, and numbers from -100% - 0 represent cell death. For example, a value of 40 represents 60% growth inhibition. A value of 0 means no net growth occurred over the course of the experiment. A value of -40 indicates 40% of cells at the beginning of the experiment died by the end of the experiment. A value of -100 means all cells are dead at the end of the experiment.
NCI-60 Human Tumor Cell Lines Screen was performed using the standard one-dose NCI protocol, which is described in more detail at https://dtp.cancer.gov/discovery_development/nci-60/default.htm.
Compounds with GIPRCNT values below 10 were considered active. Activity score was based on GIPRCNT using the following formula: […]
Score is 0 for GIPRCNT values of 100 or above, 50 for GIPRCNT values of 0, and 100 for GIPRCNT values of -100.
As to `CCN(CC)CCNc1c(C)cc(CO)c(Cl)c1C`, the growth is 89%. In the case of `Fc1ccc(-c2nnc(N3CCOCC3)c3ccccc23)cc1`, the growth was 105%. The result for `Cc1ccc2nc(CN(CCN(Cc3nc4ccc(C)cc4[nH]3)Cc3nc4ccc(C)cc4[nH]3)Cc3nc4ccc(C)cc4[nH]3)[nH]c2c1` reads -94% (active). The result for `COc1ccc(C2CC(c3cccc(Nc4ccnc5cc(Cl)ccc45)c3)=NN2c2ccccc2)cc1` (stereo not given) reads 55.7%; that for `COc1cc(Nc2ccnc3ccc(Br)cc23)cc(OC)c1OC`, -7.03% (active). The result for `Cc1ccc(NC(=O)c2[nH]c(SCCN(C)C)nc2-c2ccc(F)cc2)cc1Nc1ccc2ncn(C)c(=O)c2c1` reads 61.2%; that for `CC1=NOCC(=O)N1`, 111%. Take `CC(C)c1[nH]ncc1-c1nc2ccc3[nH]ncc3c2c2c1CCCC2`: the growth was -12.7% (active). The result for `Cc1cc(C)c2c(n1)sc1c(Nc3ccc(Cl)cc3Cl)ncnc12` reads 15.6%; that for `COc1cc2nccc(Oc3ccc(NC(=O)C4(C(=O)Nc5ccc(F)cc5)CC4)cc3)c2cc1Oc1ccc(N)cn1`, -20.9% (active); that for `Cc1cc(O)ccc1C1=NN(c2ccc(S(N)(=O)=O)cc2)C(=O)CC1`, -2.97% (active). The result for `COc1ccc(/C=c2\c(=O)n(-c3ccccc3)c3nn4c(n23)=NNC42CCCCC2)cc1` reads 93.4%. The result for `CCN1CCN(Cc2ccc(NC(=O)c3nc4ccc5[nH]ncc5c4c4c3CCCC4)cc2C(F)(F)F)CC1` reads 93.2%; that for `COc1ccc(C2=CC(c3ccc(OC)cc3Br)N3C=CSC3=N2)cc1` (stereo not given), 72.2%; that for `Clc1ccc2c(c1)-c1ccccc1C1=NCCN12`, 10.3%.

With `Clc1ccc(-c2nc(Br)cn3ccnc23)cc1`, the growth is 76.6%. Turning to `CN=C1C=C/C(=N/N=c2/ccn(O)cc2C)C=C1C`, the growth was 96%.

With `Fc1cc(-c2nnc3sc(-c4ccc(Cl)cc4)nn23)c(Cl)cc1Cl`, the growth was 97.8%.

`C#CCNC(=S)N/N=C(\C)c1ccccn1`: the growth was 16.7%. The result for `COc1ccc(Nc2ncnc3c2sc2nc(C)cc(C)c23)cc1` reads 91%; that for `O=C(Nc1ccccc1Cl)Oc1ccc2ccccc2c1`, 100%; that for `FC(F)(F)c1ccc(/C=N/Nc2nnc3n2N=C(c2ccc(Cl)cc2)CS3)cc1`, 69.9%. The result for `CCc1ccc(Nc2ncnc3c2cnn3-c2cccc(Br)c2)cc1` reads 70.7%; that for `C/C(CC(=O)NNc1ccc([N+](=O)[O-])cc1)=N\Nc1ccc([N+](=O)[O-])cc1`, 81%; that for `CC(=O)OC1Oc2cc(C)c(C)cc2-c2oc(=O)c(-c3cc4ccccc4oc3=O)cc21` (stereo not given), 75%. On to `COc1ccc(-c2nc(-c3cc(OC)cc(OC)c3)[nH]c2-c2ccc(OC)cc2)cc1`, for which the growth is 66%. The result for `COc1cc2nccc(Oc3ccc(NC(=O)C4(C(=O)Nc5c(F)cc(F)cc5F)CC4)cc3)c2cc1Oc1ccc(N)cn1` reads -6.52% (active); that for `Cc1c(C)c(C)c([N+](=O)[O-])c([N+](=O)[O-])c1C`, 67.9%; that for `CC1=C(C(=O)Nc2ccc(F)cc2)C(c2ccc(C)cc2)C2=C(CC(C)(C)CC2=O)N1` (stereo not given), 63.7%. The result for `O=C(/C=C/c1cn(-c2ccccc2)nc1-c1cccc(Nc2ccnc3cc(Cl)ccc23)c1)c1ccc2c(c1)OCO2` reads 92.3%.

As to `N#CC1=C(N)Oc2nc[nH]c(=O)c2C1c1cccs1` (stereo not given), the growth was 107%. The result for `CCOC(=O)Nc1ccc2nc(-c3cscn3)[nH]c2c1` reads 41.8%; that for `CCN(CC)CCCC(C)Nc1cnc(C(=O)Nc2cccc3ccc(OC)nc23)cn1` (stereo not given), 46.2%; that for `COc1ccc(C(=O)c2cc(C)c(OC)c(C)c2)cc1OC(=O)CCl`, 44.1%. The result for `COc1cc(C)cc2oc3oc(=O)c(-c4csc(-c5cc6ccccc6oc5=O)n4)cc3c(=O)c12` reads 107%.

Consider `O=C(NCCNC(=O)c1cc(S(=O)(=O)NCCc2ccccc2)c(O)c(O)c1O)c1cc(S(=O)(=O)NCCc2ccccc2)c(O)c(O)c1O`, for which the growth is 87.3%.

For the compound `C/C(=C\C(=N\N=C(N)N)c1ccc(Cl)cc1)c1ccc(Cl)cc1`, the growth was -93.6% (active). The result for `COc1cc(C2CC(c3ccc(Cl)cc3)=NN2C=O)ccc1OS(=O)(=O)c1ccc(C)cc1` (stereo not given) reads 74.1%. As to `C[C@@H](C[C@H](CC1CC1)c1ccccc1)c1ccc2ccccc2c1`, the growth is 100%. The result for `CC(=O)c1c(O)c(C)c(O)c2c1OC1=CC(=O)/C(=C(/C)N)C(=O)C12C` (stereo not given) reads 74.1%.

Values taken from PubChem BioAssay (NCI).
